From PubChem
This is a sample that favours compounds with a hit; in the whole collection about 5.9% have one here.
HSP90 refold inh – blocks HSP90-mediated luciferase refolding in reticulocyte lysate | Rabbit reticulocyte lysate, luciferase refolding luminescence, 3 h | inhibition, % at 5.6 µM | 290,000 tested, 0.91% active | AID 1789;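 active = inhibition above the screen-wide mean plus 3 SD, computed separately per campaign, cut at about 16% in these data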;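 note: inhibitors lower the luminescence because luciferase stays unfolded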
HSF1 inh – HSF1 inhibition | 300,000 tested, 0.77% active | NIH3T3-HGL HSE-luciferase, MG132-induced, luminescence 8 h; active compounds read low | AID 2098 | activity change, negative = inhibition, % at 7.5 µM (by protocol);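 active = more than half of replicate wells show activity change below -50%, luminescence cut by over half; inconclusive = some wells, but at most half, below -50%; inactive = no replicate well below -50%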;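 note: luciferase reports HSF-1 transcriptional activity via heat shock element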
AHR activator – activators of human aryl hydrocarbon receptor | activation, % at 5 µM | 320,000 tested, 2.5% active | AHR-responsive luciferase reporter cells, luminescence; in the data active = activation above about 47%
Target sequence (P35869 whole entry, looked up): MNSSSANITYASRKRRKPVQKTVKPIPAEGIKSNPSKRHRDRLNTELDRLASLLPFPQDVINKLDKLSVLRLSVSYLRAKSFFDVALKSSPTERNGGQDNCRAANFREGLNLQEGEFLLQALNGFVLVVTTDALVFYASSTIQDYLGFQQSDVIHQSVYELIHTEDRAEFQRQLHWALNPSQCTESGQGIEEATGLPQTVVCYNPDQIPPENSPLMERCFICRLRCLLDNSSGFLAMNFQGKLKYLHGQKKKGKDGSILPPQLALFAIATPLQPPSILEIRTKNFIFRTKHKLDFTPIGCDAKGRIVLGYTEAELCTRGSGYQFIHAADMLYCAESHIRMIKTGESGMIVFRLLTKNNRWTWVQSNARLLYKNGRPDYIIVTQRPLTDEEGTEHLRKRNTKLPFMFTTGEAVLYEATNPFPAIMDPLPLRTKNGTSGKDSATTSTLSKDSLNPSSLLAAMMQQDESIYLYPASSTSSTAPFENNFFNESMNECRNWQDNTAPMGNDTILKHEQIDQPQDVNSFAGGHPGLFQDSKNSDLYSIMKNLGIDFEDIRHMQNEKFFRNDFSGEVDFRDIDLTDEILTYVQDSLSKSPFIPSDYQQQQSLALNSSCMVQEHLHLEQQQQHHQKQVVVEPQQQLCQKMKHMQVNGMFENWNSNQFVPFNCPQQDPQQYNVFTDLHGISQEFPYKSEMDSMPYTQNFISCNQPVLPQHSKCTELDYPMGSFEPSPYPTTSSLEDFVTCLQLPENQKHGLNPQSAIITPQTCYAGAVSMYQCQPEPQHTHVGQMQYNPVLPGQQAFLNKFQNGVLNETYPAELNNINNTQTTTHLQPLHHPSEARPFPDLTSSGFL
HSF1 activator – increases HSF-1 driven luciferase reporter signal; NIH3T3-HGL HSF-1 luciferase reporter, MG132, 8 h; 100% = twice DMSO control signal; activation, % at 9 µM; 300,000 tested, 1.7% active; AID 504408;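 active = mean replicate activation of at least 50% with a set share of replicates each reaching 50%; inconclusive = only one of those two conditions met; inactive = mean below 50% and too few replicates reaching it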
GAA850 FXN act – activators of GAA850 frataxin (FXN) promoter; HEK293 lucGAA850 FXN promoter luciferase reporter, 24 h; percent of 10 µM SAHA response; 360,000 tested, 0.56% active; activation, % at 6 µM;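 active = activation above the average of all compounds screened plus 3 SD, cutoff fixed separately per campaign, cut at about 7.5% in these data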
NR0B1 inh – NR0B1 (DAX1) inhibition; P51843; HEK293 Gal4-DAX1 luciferase reporter, luminescence; inhibition, % at 6.75 µM; 340,000 tested, 0.99% active; AID 504766;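 active = inhibition above the mean over all tested compounds plus 3 SD, cut at about 4.2% in these data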;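 note: inhibition shows as a rise in luminescence from relieved DAX1 repression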
Each line names hits and unclear results; the compound was inactive in the other large screens.

Cn1c(=O)c(-c2cc(=O)[nH][nH]2)c(O)c2ccccc21	AHR activator 51 (no result: NR0B1 inh)
O=C(CCNS(=O)(=O)c1cccc2nsnc12)NCc1cccs1	HSF1 inh -80
COc1ccc(NC(=O)c2ccc(OC(F)F)cc2)cc1Cl	none
COC(=O)c1ccc2c(c1)C(C)(C)C(/C=C/c1ccc(O)cc1)=[N+]2C	HSF1 activator 85.1
CC(/C=C/c1ccco1)=N\NC(=O)COc1ccc(C)c(C)c1	HSF1 activator 78
Cn1c(=O)c2c(nc(Sc3ncnn3CC(=O)NC3CCCCC3)n2C)n(C)c1=O	none
Cc1cccc(NC(=O)CN2C(=O)N/C(=C/c3cc(C)n(C(C)C)c3C)C2=O)c1	HSF1 inh -57.3
O=C(NCc1ccc(Cl)cc1)C1CCCN(c2cnccn2)C1 (stereo not given)	AHR activator 78
CC(=O)c1ccc2ccccc2c1OC(=O)c1ccncc1	none (no result: HSP90 refold inh, HSF1 inh, AHR activator, HSF1 activator)
COc1cc(/C=C2/NC(=O)N(Cc3ccccc3F)C2=O)ccc1Oc1ccc([N+](=O)[O-])cn1	none
Cc1ccc(CSc2ccc3nnc(-c4cccnc4)n3n2)cc1	AHR activator 71
C/C(=N/NC(=O)CC1N=C(Cc2ccccc2)NNC1=O)c1cccnc1 (stereo not given)	AHR activator 62.2
CN1OC[C@@H]2CN[C@H](c3cccc(N4CCOCC4)c3)C[C@@H]21	none (no result: HSP90 refold inh, HSF1 inh, AHR activator, HSF1 activator)
C=CCN(c1ccccc1OC)S(=O)(=O)c1cccc(C(=O)OCC(=O)c2c(N)n(C)c(=O)n(C)c2=O)c1	none (no result: HSP90 refold inh, HSF1 inh, AHR activator, HSF1 activator)
COc1cc(-c2[nH]ncc2CN2CCCC2c2nonc2C)cc(OC)c1OC (stereo not given)	none
CN(C1CC(C)(C)N(O)C(C)(C)C1)S(=O)(=O)CC12CCC(CC1=O)C2(C)C (stereo not given)	none
COC(=O)c1cccc(CN2C(=O)C(C)Oc3ccc(C)cc32)c1 (stereo not given)	none (no result: HSP90 refold inh, HSF1 inh, AHR activator, HSF1 activator, NR0B1 inh)
COc1ccc(N2CCN(C(=O)c3ccc4c(c3)CCN4S(C)(=O)=O)CC2)cc1	none (no result: HSP90 refold inh, HSF1 inh, AHR activator, HSF1 activator)
COc1ccc(NC(=O)CNc2ccc(OC)c(S(=O)(=O)N3CCOCC3)c2)cc1	none (no result: HSP90 refold inh, HSF1 inh, AHR activator, HSF1 activator)
Cc1cccc(CS(=O)(=O)c2ncc(Cl)c(C(=O)NCc3ccc4c(c3)OCO4)n2)c1	HSF1 activator 317.2
CNC(=O)c1[nH]cnc1C(=O)Nc1ccc(C)cc1	none
CC(=O)NC(=S)Nc1cccc(S(=O)(=O)NC2=NCCC2)c1	HSF1 inh -76
COc1ccc(NC(=S)NC(=O)Cc2ccccc2)c(OC)c1	AHR activator 48
COc1cc(-c2coc3c(C(=O)NCc4ccccc4)cccc23)ccc1O	none (no result: HSP90 refold inh, HSF1 inh, AHR activator, HSF1 activator, NR0B1 inh)
O=C(CN(Cc1ccccc1Cl)S(=O)(=O)c1ccc(Cl)cc1)N/N=C/c1ccc(C(=O)O)cc1	HSF1 inh -86 (no result: AHR activator)
C(=C\c1nnc2c3ccccc3ncn12)/c1ccccc1	AHR activator 67.4
COC(=O)c1[nH]c2ccc(F)cc2c1NC(=O)C1=COCCO1	none
COc1ccc(C)cc1NC(=O)C(OC(=O)c1cnccn1)c1ccccc1 (stereo not given)	none (no result: HSP90 refold inh)
CC(N)c1csc(NC(=O)Nc2cccc(C(F)(F)F)c2)n1 (stereo not given)	none (no result: HSP90 refold inh, HSF1 inh, AHR activator, HSF1 activator, NR0B1 inh)
CCOc1cc(C(=O)NC2=NCCS2)cc(OCC)c1OCC	AHR activator 55
CCOC(=O)CNC(=O)CSc1nnc(C)c(=O)[nH]1	HSF1 inh -81
COc1ccc(C(=O)N2CCN(C)C(=O)[C@@H]2C)cc1OC1CCN(C(C)=O)CC1	none
O=C(Nc1ccccn1)c1nc(-c2ccccc2)n(-c2ccccc2)n1	AHR activator 56
COc1ccc(/C=N/n2c(-c3cc(C)[nH]n3)n[nH]c2=S)cc1	none
COCC(C)NC(=O)CCS(=O)(=O)c1nc(-c2ccc(OC)cc2)cc(C(F)(F)F)n1 (stereo not given)	HSF1 activator 238.1
NC(=O)c1ccccc1NC(=O)c1ccc2ccccc2c1	HSF1 activator 66.1
C/C(CC(=O)Nc1cc(Cl)ccc1Cl)=N\NC(=O)c1ccccc1Br	AHR activator 71.3
Cc1cnc(NC(=O)C2CC(=O)N(c3cccc(Cl)c3)C2)s1 (stereo not given)	HSF1 activator 76.9
O=C(Nc1ccc(N2CCN(C(=O)c3ccccc3)CC2)cc1)c1ccc([N+](=O)[O-])o1	HSF1 activator 111 (no result: AHR activator)
CCn1nnc(NC(=O)c2cccnc2Cl)n1	none
CCc1cc2c(=O)c(-c3ccc4c(c3)OCCO4)coc2cc1OC(=O)c1ccco1	none
CCOC(=O)c1c[nH][nH]c1=O	none
CC(C)[C@H](NC(=O)N1CCn2c1nc1ccccc12)C(=O)N[C@H](C(=O)O)c1ccccc1	none
COc1ccc(NC(=O)c2cccc(OS(=O)(=O)N(C)C)c2)cc1	HSF1 activator 54
CCc1ccc(/C=C/C(=O)c2ccc(N3CCOCC3)cc2)cc1	HSF1 activator 55
O=C(OCc1nnc(-c2ccccc2)o1)c1cccc(S(=O)(=O)N2CCOCC2)c1	none (no result: HSP90 refold inh)
O=C(c1ccccc1)c1cc2ccccc2o1	HSF1 activator 54
CCCOc1ccc(-c2c(C(=O)N/N=C/c3ccc(C)cc3)nnn2-c2nonc2N)cc1	none (no result: NR0B1 inh)
Cc1cc(OCCCCCn2ccnc2)cc(C)c1Cl	AHR activator 54.7
CC1(C)CC2CC(C)(CN2C(=O)c2ccc([N+](=O)[O-])cc2)C1 (stereo not given)	none
NC(=O)c1ccc(NC(=O)C#Cc2ccccc2)cc1	HSF1 activator 61
COc1cc(NC(=S)Nc2ccccn2)c(OC)cc1Cl	AHR activator 58.5
Cc1ccc(C)c(S(=O)(=O)N2CCCCC2CCNC(=O)C(=O)NCCc2ccco2)c1 (stereo not given)	HSF1 activator 54 (no result: HSP90 refold inh)
COCCN(Cc1cc2cc(C)ccc2n2nnnc12)C(=S)Nc1ccc(C)cc1	NR0B1 inh 4.6
Cn1cccc1C(=O)NCC1COc2ccccc2O1 (stereo not given)	none (no result: HSP90 refold inh, HSF1 inh, AHR activator, HSF1 activator)
Cc1ccccc1C(=O)NNC(=O)CCCCC(=O)NNC(=O)c1ccccc1C	none (no result: HSP90 refold inh)
O=C(/C=C/c1ccc(Cl)cc1)Nc1ccc(CN2CCOCC2)cc1	none
COc1ccccc1C(=O)Nc1ccnn1C1CCN(Cc2ccn[nH]2)CC1	none
CCc1nnc(NC(=O)CSc2ccc(-c3nc4ccc(C)cc4[nH]3)cn2)s1	AHR activator 66, HSF1 activator 68
CC(=O)c1cccc(N=Nc2c(C)[nH]c3ccccc23)c1	AHR activator 64
CN(C(=O)c1ccc(S(=O)(=O)N(C)C)cc1)c1ccc2ccccc2c1	none
Oc1ccccc1C=NNc1nc2ccccc2s1	NR0B1 inh 4.4 (no result: HSP90 refold inh, HSF1 inh, AHR activator, HSF1 activator)
COc1ccc2c(c1)C1=NN(/C(C)=C/C(C)=O)C(c3ccc(F)cc3)C1CC2 (stereo not given)	AHR activator 69, HSF1 activator 53
O=C(Nc1ccc(F)cc1)C1CCCN(c2cnccn2)C1 (stereo not given)	none
COc1cc(/C=C\C(=O)O)cc(S(=O)(=O)N2CCCCCC2)c1OC	none (no result: AHR activator)
